The whole screen tested about 39,000 compounds, of which about 220 (0.56%) showed activity. Shown is part of a subset that was picked to be rich in actives. Unmarked numbers belong to inactive results.
Tested on: Escherichia coli K-12 BW25113
Assay: relative growth (OD600 normalised to plate interquartile mean) (fraction); higher = less growth inhibition, active = 0.2 or less
Settings: 50 µM; LB; incubation time: overnight (16-24 h)
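Note: Wild-type cells incubated without shaking, value is the mean of two biological replicates.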

Structure (SMILES) | relative growth
Cc1cn([C@H]2C[C@H](N=[N+]=[N-])[C@@H](CO)O2)c(=O)[nH]c1=O | 0.048 (active)
CCC(C)CCCCC(=O)NC(CCN)C(=O)NC(C(=O)NC(CCN)C(=O)NC1CCNC(=O)C(C(C)O)NC(=O)C(CCN)NC(=O)C(CCN)NC(=O)C(CC(C)C)NC(=O)C(Cc2ccccc2)NC(=O)C(CCN)NC1=O)C(C)O.O=S(=O)(O)O (stereo unspecified) | 0.0419 (active)
C[C@@H]1CN([C@H](C)CO)S(=O)(=O)c2ccc(-c3cccc(C#N)c3)cc2O[C@@H]1CN(C)C(=O)c1ccncc1 | 1
C[C@@H]1CCCCO[C@@H](CN(C)CC2CCCCC2)[C@@H](C)CN([C@H](C)CO)C(=O)c2cc(N(C)C)ccc2O1 | 1
CON=C(C(=O)NC1C(=O)N2C(C(=O)O)=C(CSC(=O)c3ccco3)CSC12)c1csc(N)n1.Cl (stereo unspecified) | 0.0447 (active)
C[C@H](O)C#Cc1ccc2c(c1)O[C@H](CN(C)C(=O)Cc1ccccn1)[C@H](C)CN([C@@H](C)CO)S2(=O)=O | 1.01
CC[C@@H](O)C[C@H]1CC[C@H]([C@@H](C)C(=O)O[C@@H](C)C[C@H]2CC[C@H]([C@@H](C)C(=O)O[C@@H](C)C[C@H]3CC[C@H]([C@@H](C)C(=O)O[C@@H](C)C[C@H]4CC[C@H]([C@@H](C)C(=O)O)O4)O3)O2)O1 | 1.06
NC[C@@H]1O[C@H](O[C@H]2[C@@H](O)[C@H](O[C@@H]3[C@@H](O)[C@H](N)C[C@H](N)[C@H]3O[C@@H]3O[C@H](CO)[C@@H](O)C[C@H]3N)O[C@@H]2CO)[C@H](N)[C@@H](O)[C@@H]1O[C@H]1O[C@H](CO)[C@@H](O)[C@H](O)[C@@H]1O | 1.01
C[C@@H]1CN([C@H](C)CO)C(=O)c2cc(NS(=O)(=O)c3ccccc3)ccc2O[C@@H](C)CCCCO[C@H]1CN(C)Cc1ccc(C(F)(F)F)cc1 | 1.07
Cc1cc(C)n(CCNC(=O)[C@H]2CCCN(c3cccc4c3C(=O)N(Cc3ccc5c(c3)OCO5)C4=O)C2)n1 | 0.993
CN(C)CCC=C1c2ccccc2CCc2ccccc21.Cl | 0.976
CN(C)[C@@H]1C(=O)[C@@H](C(N)=O)C(=O)[C@@]2(O)C(=O)[C@H]3C(=O)c4c(O)ccc(Cl)c4[C@@H](O)[C@H]3C[C@@H]12 | 0.0324 (active)
Cc1ccc(S(=O)(=O)N(C)C[C@H]2Oc3cc(C#Cc4ccncc4)ccc3S(=O)(=O)N([C@@H](C)CO)C[C@H]2C)cc1 | 1.04
CN1CCN(c2cc3c(cc2F)c(=O)c(C(=O)O)cn3-c2ccc(F)cc2)CC1.Cl | 0.0477 (active)
COc1ccc(-c2cn(CCCNC(=O)[C@H](Cc3ccccc3)NS(=O)(=O)c3ccc(C)cc3)nn2)cc1OC | 1.02
C[C@@H]1CN([C@H](C)CO)C(=O)c2cc(NC(=O)C3CCCCC3)ccc2O[C@@H](C)CCCCO[C@@H]1CN(C)S(=O)(=O)c1cccs1 | 0.933
CCOC(=O)CCC(=O)OC1C(OC2C(C)C(OC3CC(C)(OC)C(O)C(C)O3)C(C)C(=O)OC(CC)C(C)(O)C(O)C(C)C(=O)C(C)CC2(C)O)OC(C)CC1N(C)C (stereo unspecified) | 0.709
CC(=O)OCC1=C(C(=O)[O-])N2C(=O)C(NC(=O)CSc3ccncc3)C2SC1.[Na+] (stereo unspecified) | 0.797
CNC1C(OC2C(OC3C(O)C(O)C(NC(=N)N)C(O)C3NC(=N)N)OC(C)C2(O)C=O)OC(CO)C(O)C1O.O=S(=O)(O)O (stereo unspecified) [STREPTOMYCIN SULFATE [5mM; 10% aq DMSO + 5mM ethanolamine]] | 1.11

Structure (SMILES) | relative growth
COc1cccc(S(=O)(=O)Nc2ccc3c(c2)OC[C@H](C)N(C(=O)Cc2cccnc2)C[C@H](C)[C@H](OC)CN(C)C3=O)c1 | 0.963
Cc1noc(C)c1S(=O)(=O)Nc1ccc2c(c1)CC(=O)N([C@H](C)CO)C[C@H](C)[C@H](CN(C)S(=O)(=O)c1c(C)noc1C)O2 | 1.01
C[C@@H]1CN([C@H](C)CO)C(=O)Cc2cc(NC(=O)Nc3ccc(F)cc3)ccc2O[C@@H]1CN(C)Cc1ccc(Cl)c(Cl)c1 | 1.02
CO[C@@H]1CN(C)C(=O)c2cc(NS(=O)(=O)c3cn(C)cn3)ccc2OC[C@@H](C)N(Cc2cccc(F)c2)C[C@@H]1C | 1.02
CNC[C@@H]1Oc2cc(C#CCN(C)C)ccc2S(=O)(=O)N([C@@H](C)CO)C[C@H]1C | 0.981
OC[C@H]1O[C@H](n2nnc3ccccc32)[C@@H](O)[C@@H](O)[C@@H]1O | 0.989
CC[C@H]1OC(=O)[C@H](C)[C@@H](O[C@H]2C[C@@](C)(OC)[C@@H](O)[C@H](C)O2)[C@H](C)[C@@H](O[C@@H]2O[C@H](C)C[C@H](N(C)C)[C@H]2O)[C@](C)(O)C[C@@H](C)C(=O)[C@H](C)[C@@H](O)[C@]1(C)O | 0.0484 (active)
CC(C)NC(=O)N(C)C[C@@H]1Oc2ccc(NC(=O)CCC(F)(F)F)cc2CC(=O)N([C@H](C)CO)C[C@@H]1C | 0.959
Cc1noc(C)c1NC(=O)Nc1ccc2c(c1)C(=O)N([C@H](C)CO)C[C@@H](C)[C@H](CN(C)S(=O)(=O)c1cccs1)OCCCC[C@H](C)O2 | 0.988
COc1ccc(CN(C)C[C@H]2OCCCC[C@H](C)Oc3ccc(NS(=O)(=O)c4ccc(C)cc4)cc3C(=O)N([C@H](C)CO)C[C@@H]2C)cc1 | 1
C[C@@H]1CN([C@@H](C)CO)C(=O)Cc2cc(NC(=O)Nc3ccccc3)ccc2O[C@@H]1CN(C)Cc1ccc(Oc2ccccc2)cc1 | 0.967
CNC(=O)CN1CCOC[C@@]2(C1)CN(C(=O)c1ccn[nH]1)CCO2 | 0.952
COc1ccc(NC(=O)Nc2ccc3c(c2)CC(=O)N([C@H](C)CO)C[C@@H](C)[C@@H](CN(C)S(=O)(=O)c2c(C)noc2C)O3)cc1 | 0.969
Cc1noc(C)c1NC(=O)N(C)C[C@@H]1OCCCC[C@@H](C)Oc2ccc(NC(=O)Cc3ccccc3)cc2C(=O)N([C@@H](C)CO)C[C@H]1C | 0.958
Oc1ccc(Cl)c2cccnc12 | 0.0534 (active)
CC(C)NC(=O)N(C)C[C@@H]1Oc2ccc(NC(=O)Cc3ccccc3)cc2CC(=O)N([C@H](C)CO)C[C@H]1C | 0.977
Nc1nc(C(=CCC(=O)O)C(=O)NC2C(=O)N3C(C(=O)O)=CCSC23)cs1 (stereo unspecified) | 0.0485 (active)
CCS(=O)(=O)Nc1ccc2c(c1)C(=O)N(C)[C@@H]1CC[C@@H](CC(=O)NCc3ccc(OC)cc3)O[C@@H]1CO2 | 1.01
C[C@H](CO)N1C[C@H](C)[C@H](CN(C)S(=O)(=O)c2ccccc2F)Oc2ncc(C#Cc3ccccc3F)cc2C1=O | 0.997

Structure (SMILES) | relative growth
CON=C(C(=O)NC1C(=O)N2C(C(=O)OCOC(=O)C(C)(C)C)=C(C=Cc3scnc3C)CSC12)c1csc(N)n1 (stereo unspecified) | 0.0492 (active)
Cc1scc2c1N(C(=O)CN1CCN(C)CC1)c1ccccc1NC2=O.Cl | 0.044 (active)
CC1=C(C(=O)O)N2C(=O)[C@@H](NC(=O)[C@H](N)c3ccccc3)[C@H]2SC1 | 1.03
CCCCNc1ccccc1 | 0.996
C[C@@H]1CCCCO[C@H](CN(C)C(=O)c2ccccc2)[C@@H](C)CN([C@@H](C)CO)C(=O)c2cc(NS(=O)(=O)c3ccccc3)ccc2O1 | 0.956
CS(=O)(=O)NC[C@@H]1OC[C@@H]2CCN(C(=O)c3ccnnc3)C[C@@H]21 | 1.02
Cn1nnnc1SCC1=C(C(=O)[O-])N2C(=O)C(NC(=O)C(OC=O)c3ccccc3)C2SC1.[Na+] (stereo unspecified) | 0.365
CCCC#Cc1ccc2c(c1)O[C@H](CN(C)Cc1ccc3c(c1)OCO3)[C@H](C)CN([C@H](C)CO)S2(=O)=O | 1.05
NCC1OC(OC2C(N)CC(N)C(OC3OC(CO)C(O)C(N)C3O)C2O)C(N)C(O)C1O.O=S(=O)(O)O (stereo unspecified) | 0.0483 (active)
CCN1CCN(CC(=O)Nc2ccc(-c3cccc4c(=O)cc(N5CCOCC5)oc34)c3sc4ccccc4c23)CC1 | 0.981
CO[C@H]1CN(C)C(=O)c2cc(NC(=O)Nc3cccc(F)c3)ccc2OC[C@@H](C)N(C(=O)Nc2c(C)noc2C)C[C@H]1C | 0.978
CCCCCOc1ccc(-c2ccc(-c3ccc(C(=O)N[C@H]4C[C@@H](O)[C@@H](O)NC(=O)[C@@H]5[C@@H](O)[C@@H](C)CN5C(=O)[C@H]([C@@H](C)O)NC(=O)[C@H]([C@H](O)[C@@H](O)c5ccc(O)cc5)NC(=O)[C@@H]5C[C@@H](O)CN5C(=O)[C@H]([C@@H](C)O)NC4=O)cc3)cc2)cc1 | 1.12
CC1=C(C(=O)O)N2C(=O)C(NC(=O)C(N)C3=CCC=CC3)C2SC1 (stereo unspecified) | 1.07
CN1C(=O)c2cc(NC(=O)c3cccs3)ccc2OC[C@@H]2O[C@H](CC(=O)NCCN3CCCCC3)CC[C@H]21 | 1.02
NCCC(O)C(=O)NC1CC(N)C(OC2OC(CN)C(O)C(O)C2O)C(O)C1OC1OC(CO)C(O)C(N)C1O.O (stereo unspecified) | 0.0465 (active)
COc1ccc(S(=O)(=O)N2C[C@H](O)COC[C@@H]3O[C@@H](CC(=O)NCCCN4CCOCC4)CC[C@H]32)cc1 | 0.999
CO/N=C(\C(=O)N[C@@H]1C(=O)N2C(C(=O)O)=C(C[n+]3ccn4ncccc43)CS[C@H]12)c1nsc(N)n1 | 0.0425 (active)
CCn1cc(C(=O)O)c(=O)c2cc(F)c(N3CCN(C(=S)Nc4cc(C(F)(F)F)ccc4Cl)CC3)cc21 | 0.0858 (active)
